Among the data in PubChem BioAssay (Tox21) are Potency and outcome values, retold here.

The nature of test [1]: qHTS assay for small molecule agonists of the p53 signaling pathway (AID 651631; calls by dose curve; note: nearly all actives have a fitted effect of over 15% in size; note: potency is the fitted concentration of half-maximal effect). The method in brief:
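We treat p53RE-bla HCT-116 cells with compounds for 16 h at 37 °C, add LiveBLAzer B/G FRET substrate for 2 h at room temperature, and measure fluorescence intensity.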
For orientation: In qHTS, concentration-response curves come from the screen itself.

Test [2] can be described thus: qHTS assay for small molecules that induce genotoxicity in human embryonic kidney cells expressing luciferase-tagged ATAD5 (AID 651632). Note: nearly all actives have a fitted effect of over 15% in size. In a few lines: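 Luminescent reporter readout, HEK293T ATAD5-luc line: 16 hr drug exposure (37C, 5% CO2) followed by Amplite, 30 min RT.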
Test [3] is described as follows: qHTS assay for small molecule agonists of the p53 signaling pathway - cell viability (AID 651633; calls by dose curve; note: nearly all actives have a fitted effect of over 30% in size; note: potency is the fitted concentration of half-maximal effect). In a few lines: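 p53RE-bla cells, seeded at 4,000 per well and rested 5 h at 37 C/5% CO2, received compounds in DMSO for 16 h at 37 C. CellTiter-Glo was then added, and luminescence was read after 30 min at room temperature to gauge cytotoxicity.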
The nature of test [4]: qHTS assay for small molecule disruptors of the mitochondrial membrane potential - cell viability (AID 720634; calls by dose curve; note: nearly all actives have a fitted effect of over 20% in size; note: potency is the fitted concentration of half-maximal effect). The method in brief: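 HepG2, 1 hr compound, 37 C. ATP luminescence via CellTiter-Glo, 30 min RT, same well as m-MPI.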
A short description of test [5]: qHTS assay for small molecule disruptors of the mitochondrial membrane potential (AID 720635). Note: potency is the fitted concentration of half-maximal effect. The method in brief:
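HepG2 cells (2,000/well) attached overnight at 37C, then took compound for 1 hr at 37C, 5% CO2. Mito-MPS dye was added for 30 min; fluorescence was read at 490/535 nm (monomers) and 540/590 nm (aggregates).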

Test [6] in a line: qHTS assay to test for compound auto fluorescence at 590 nm (red) in HepG2 cells (AID 720674). The method in brief: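 Rose Bengal sodium served as the red fluorophore standard. HepG2 monolayers (overnight attachment, MEM with 10% FBS) were exposed to test compounds for 1 hr at 37 C and read at Ex 540/Em 590 nm.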
The nature of test [7]: qHTS assay to test for compound auto fluorescence at 535 nm (green) in HepG2 cells (AID 720675).
Test [8] can be described thus: qHTS assay to test for compound auto fluorescence at 460 nm (blue) in HEK293 cells (AID 720678). The method in brief: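 Cells were seeded and left to adhere for 4-5 hr at 37C. Compounds were then pin-transferred. After an overnight incubation at 37C under 5% CO2, intrinsic fluorescence at 405/460 nm was measured and referenced to triamterene.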
Test [9] can be described thus: qHTS assay to test for compound auto fluorescence at 590 nm (red) in HEK293 cells (AID 720679). The method in brief:
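Each well held 2,000 HEK293 cells in medium containing 10% dialyzed FBS. Following 4-5 hr attachment at 37C, 23 nL test compound or DMSO was added; plates sat overnight, and red fluorescence (540/590nm) was recorded.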

Test [10] can be described thus: qHTS assay for small molecules that induce genotoxicity in human embryonic kidney cells expressing luciferase-tagged ATAD5 - cell viability (AID 651634; calls by dose curve; note: nearly all actives have a fitted effect of over 25% in size). In a few lines: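 Viability read: CellTiter-Fluor fluorescence, 30 min at 37C. Cells: HEK293T, luciferase-tagged ATAD5. Exposure: 15.5 hr, 37C, 5% CO2, compound or DMSO vehicle.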

Values joined by “and” are separate entries in the source; they are usually repeats but may differ in a detail not shown here. Equal values may be shown once. Records with an inconclusive call do not appear. Where a structure was tested more than once in an assay, its records may differ in their call. Active and inactive are the calls of the source. Unless noted, calls come from the whole dose curve; as a rule, active = well fitted curve in the direction sought with a large enough effect in the repeat runs; inconclusive = weak or mixed curves; inactive = no such curve, though single readings can be large; an effect the other way counts as inactive or inconclusive.

For the molecule `CCOP(=S)(OCC)Oc1nc(Cl)c(Cl)cc1Cl`, the Potency result in test [1] and in [2] was “inactive” throughout. Besides, the Potency in test [3] is 54.6 µM (active) and inactive; in test [4] it was 6.87 µM (active); in test [5], 13.7 µM (active) and 30.6 µM (active). Also, the molecule was classed as inactive in [6], in test [7], in test [8] and in test [9].
For `C=CCOC(C)=O`, the Potency entry in test [1], in test [2], in test [3], in test [10] and in [4] was “inactive” in each case. The call in test [6], in test [8] and in [9] was inactive.
`O=C(CBr)OCc1ccccc1`: the Potency entry in test [1], in test [2], in test [3], in test [10] and in test [4] was “inactive” throughout. The molecule was called inactive in test [6], in [7], in test [8] and in test [9].
With `CCOC(=O)C(Cl)C(C)=O` (stereo unspecified), the Potency result in test [1], in test [2], in test [3], in test [10] and in test [4] was “inactive” each time. The outcome in test [6], in test [7] and in test [9] was inactive.
`O=C(O)COc1ccc(Cl)cc1`: the Potency result in [1], in test [2], in test [3], in test [10] and in [4] was “inactive” throughout. Besides, the call in test [6], in test [7], in test [8] and in test [9] was inactive.
With `COc1c(C(C)(C)C)cc([N+](=O)[O-])c(C)c1[N+](=O)[O-]`, the Potency entry in test [1], in test [2], in test [3], in test [10] and in test [4] was “inactive” each time. In addition, the outcome in test [6], in test [7], in [8] and in test [9] was inactive.
Take `CC(C)(Cl)[N+](=O)[O-]`: the Potency entry in test [1], in test [2], in test [3], in [10] and in test [4] was “inactive” in each case. In addition, the molecule was classed as inactive in test [6], in [7], in test [8] and in [9].
Turning to `CCOP(=O)(OCC)O/C(=C/Cl)c1ccc(Cl)cc1Cl`, the Potency result in [1], in [2], in [3], in test [10] and in test [4] was “inactive” each time. Further, the result in test [6], in [7], in test [8] and in test [9] was inactive.
For the molecule `COc1cc(CC(C)N)cc2c1OCO2` (stereo unspecified), the Potency entry in test [1], in test [2], in test [3], in [4] and in test [5] was “inactive” in each case. In addition, the call in test [6], in test [7], in test [8] and in test [9] was inactive.
Take `Nc1nc(=S)[nH][nH]1`: the Potency result in test [1], in test [2], in test [3], in test [4] and in test [5] was “inactive” throughout. Also, the outcome in test [6], in test [7] and in test [9] was inactive.
Take `CCCCNP(N)(N)=S`: the Potency entry in test [1], in [2], in test [3], in [4] and in test [5] was “inactive” in each case. Also, the outcome in [6], in test [7], in [8] and in [9] was inactive.
`COc1ccc(-c2ccccc2)cc1NNC(=O)OC(C)C`: the Potency result in test [1], in test [2], in test [3] and in test [4] was “inactive” in each case. For the same molecule, the Potency in [5] is 56.8 µM (active). Moreover, the molecule was called inactive in [6], in [7], in test [8] and in test [9].
For `C[N+](C)(C)CCCl`, the Potency result in test [1], in [2], in test [3], in test [10] and in test [4] was “inactive” in each case. Also, the result in test [6], in test [7] and in test [9] was inactive.
`O=C(O)C(F)(F)C(F)(F)C(F)(F)C(F)(F)C(F)(F)C(F)(F)C(F)(F)C(F)(F)C(F)(F)C(F)(F)F`: the Potency result in test [1], in test [2], in [3], in test [10] and in [4] was “inactive” throughout. Besides, the call in [6], in test [7] and in test [9] was inactive.
As to `c1ccoc1`, the Potency result in test [1], in [2], in [3], in test [4] and in test [5] was “inactive” each time. The call in test [6], in test [7], in test [8] and in test [9] was inactive.
For the molecule `NNC(=O)c1cccnc1`, the Potency entry in test [1], in [2], in test [3] and in test [4] was “inactive” throughout. In addition, the call in test [6], in test [7], in test [8] and in test [9] was inactive.
For the molecule `CCCN(CCCl)c1c([N+](=O)[O-])cc(C(F)(F)F)cc1[N+](=O)[O-]`, the Potency entry in test [1], in [3] and in test [10] was “inactive” throughout. In addition, the molecule was classed as inactive in [6], in test [7], in test [8] and in test [9].
For `C=CC(=O)OC(C)(C)C`, the Potency entry in [1], in [3] and in [10] was “inactive” each time. For the same molecule, the call in [6], in [7], in test [8] and in test [9] was inactive.
For the molecule `CCCCN(N=O)C(=N)N[N+](=O)[O-]`, the Potency in test [1] is 62.4 µM (active). Moreover, the Potency entry in test [3], in test [4] and in test [5] was “inactive” each time. For the same molecule, the call in [6], in test [7] and in [9] was inactive.
Regarding `II`, the Potency result in test [1], in test [3], in test [10] and in test [4] was “inactive” in each case. Moreover, in test [5], the Potency was 19.3 µM (active). For the same molecule, the molecule was called inactive in [6], in [8] and in test [9].
Turning to `O=NN1CCNCC1`, the Potency entry in [1], in test [3], in test [10], in test [4] and in test [5] was “inactive” in each case. In addition, the molecule was classed as inactive in [6], in test [8] and in [9].
Turning to `CCOS(C)(=O)=O`, the Potency result in test [1], in test [2], in test [3] and in test [4] was “inactive” in each case. Also, the result in test [6], in test [7], in test [8] and in test [9] was inactive.
Regarding `CN1C[C@H](CNC(=O)OCc2ccccc2)C[C@@H]2c3cccc4c3c(cn4C)C[C@H]21`, the Potency result in test [1], in [10] and in test [4] was “inactive” throughout. In addition, the molecule was classed as inactive in [6], in test [7] and in test [9].
For `CC1(C)[C@H](C=C(Cl)Cl)[C@@H]1C(=O)O[C@@H](C#N)c1cccc(Oc2ccccc2)c1`, the Potency entry in test [1], in [2] and in test [10] was “inactive” in each case. The molecule was classed as inactive in test [6], in test [7] and in [9].
`S=C=NCc1ccccc1`: the Potency was 69.3 µM (active) in test [1] and 55 µM (active) in test [5]. Further, the Potency result in test [3] and in test [4] was “inactive” throughout. Besides, the result in [6], in [7], in [8] and in test [9] was inactive.
With `CC(Cl)Cl`, the Potency result in test [1], in [3], in test [10], in [4] and in [5] was “inactive” each time. The molecule was called inactive in test [6], in [7], in test [8] and in [9].
For `COc1nn(C(=O)NS(=O)(=O)c2ccccc2OC(F)(F)F)c(=O)n1C`, the Potency result in test [2], in [3], in test [10], in test [4] and in test [5] was “inactive” each time. Besides, the result in test [6], in test [7], in test [8] and in [9] was inactive.
As for `O=S1(=O)OC(c2cc(Br)c(O)c(Br)c2)(c2cc(Br)c(O)c(Br)c2)c2ccccc21`, the Potency entry in [1] and in [2] was “inactive” each time. Besides, the Potency in test [3] was 44.5 µM (active); in test [4], 28.1 µM (active). In addition, the molecule was classed as inactive in test [6], in [7], in test [8] and in [9].
In the case of `CCCCCC[N+](=O)[O-]`, the Potency result in test [1], in [3] and in [4] was “inactive” in each case. In addition, the molecule was called inactive in [6], in test [7], in [8] and in test [9].
